Assay outcomes (PubChem)
Compounds with a hit are over-represented: about 11% of the library has one in this group of screens.
HCV inhibitor: qHTS Assay for Inhibitors of Hepatitis C Virus (HCV). Huh7.5.1 HCVcc-Cre infection, luciferase reporter, 44 h. Potency, µM (titrated, usually from 41.8 µM), for inactives: at the top dose activity change, negative = inhibition, most hits filed as inhibitors. actives 3.4% (n = 340,000). AID 651820, 2012
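Infectious HCV cell culture screen: compound-treated cells (1,000/well, pre-plated 4 h) are infected with HCVcc-Cre at roughly 0.5 moi and grown 44 h. Infection is quantified by luciferase signal after 15 min substrate incubation at room temperature.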
Pf growth 96h: Primary qHTS for delayed death inhibitors of the malarial parasite plastid, 96 hour incubation | Potency, µM (doses to about 28.7 µM), for the others: at the top dose activity change, negative = inhibition, actives largely listed as inhibitors | P. falciparum luciferase reporter growth, 96 h | actives 6.9% (n = 320,000)
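96 h incubation, 37 C, 5% CO2, of luciferase-reporter P. falciparum-infected RBCs (2% hematocrit, 0.05% parasitemia final) with test compounds; endpoint luminescence.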
AMA1-RON2 inh: qHTS for Inhibitors of AMA1-RON; Towards Development of Antimalarial Drug Lead: Primary Screen. AlphaScreen AMA1-biotinylated RON2 peptide binding. Plasmodium falciparum AMA1 (3D7) - RON2 peptide interaction. actives 0.2% (n = 360,000). Potency, µM (series often up to 58.2 µM), for inactives: at the top dose activity change, negative = inhibition, most hits filed as inhibitors;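 note: 0% = vehicle wells and -100% = peptide control; nearly all actives have a fitted effect of over 45% in size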
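AMA1 (3D7) with his tag at 25 nM final met compounds first, then biotinylated RON2 peptide at 25 nM; detection used donor plus acceptor beads, 10 µg/mL apiece, read by AlphaScreen after 30 min at room temperature.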
Pf growth 48h: Primary qHTS for delayed death inhibitors of the malarial parasite plastid, 48 hour incubation. P. falciparum luciferase growth in erythrocytes, 48 h. Potency, µM (highest dose often 28.7 µM), inactives show top-dose activity change, negative = inhibition, usual class: inhibitors. actives 5.9% (n = 310,000). AID 504832, 2011
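Parasite viability was followed by luminescence of a genomically integrated firefly luciferase. Cultures held 0.1% parasitemia at 2% hematocrit (final), incubated under 5% CO2 at 37 C.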
The depositor's hits bear a star; ? = inconclusive; nt = no result shown; [ ] = remark or other dose. Calls come from the whole dose curve; as a rule, active = well fitted curve in the direction sought with a large enough effect; inconclusive = small, poorly fitted or top-dose-only effect, or another doubt; inactive = no such curve, though single readings can be large; an effect the other way counts as inactive or inconclusive. Unless noted, % is set by controls: 0 for no effect and ±100 for the full control effect; potency is the fitted concentration of half-maximal effect.

SMILES | HCV inhibitor | Pf growth 96h | AMA1-RON2 inh | Pf growth 48h
CC1CN(C(=O)c2cc(F)c(F)cc2Cl)CC(C)O1 (stereo unspecified) | 17% | nt | -9% | nt
N=C(N1CCCc2ccccc21)N1CCCc2ccccc21 | 2% | nt | -4% | nt
CCOC(=O)c1cc2c(C)n(-c3ccc(OCC)cc3)c(C)c2ccc1=O | ? | 4.1µM* | -5% | ?
O=C(NCc1cccnc1)/C(=C/c1ccc(-c2ccc(Cl)cc2)o1)S(=O)(=O)c1ccccc1 | 7.9µM* | 3.3µM* | -10% | 6.6µM*
C=CCN1C(=O)C(CC(=O)NCC)SC1=Nc1ccccc1CC (stereo unspecified) | 2% | -20% | -7% | 4%
Cc1[nH]c2ccccc2c1C(=O)C(=O)N1CCCc2ccccc21 | -7% | 10µM* | 8%[2.32 µM] | ?
Cc1ccc(C)c(Sc2ccc(S(=O)(=O)Nc3ccc(C(=O)O)cc3)cc2)c1 | 25% | -19% | -11% | ?
CCOC(=O)N1CCN(S(=O)(=O)c2ccc(C(=O)Nc3ccc4c(c3)C(=O)NC4=O)cc2)CC1 | 4% | -5% | -1% | -1%
O=C(CCNC(=O)c1ccccc1)Nc1ccc(Cl)c(S(=O)(=O)N2CCCCC2)c1 | ? | nt | 0% | nt
COc1cc(-c2cc(C(=O)Nc3c(Cl)cc(Cl)cc3Cl)c3ccccc3n2)cc(OC)c1OC | 10µM* | ? | 22%[11.6 µM] | 13µM*
COc1ccccc1NC(=O)CN1CCN(C(=O)c2ccco2)CC1 | -3% | -25% | -3% | 2.1µM*
CCC1(c2ccccc2)NC(=O)N(CC(=O)Nc2cc(S(=O)(=O)N3CCOCC3)ccc2OC(C)C)C1=O (stereo unspecified) | ? | ? | 0% | 12µM*
CC(=O)Nc1cccc(-c2csc(C(C)(NC(C)=O)c3ccccc3)n2)c1 (stereo unspecified) | nt | nt | 7% | nt
O=C(COC(=O)c1ccc(Br)o1)Nc1nc2ccccc2s1 | 0% | 43% | -2% | 8%
Cc1sc(N/N=C/c2cccnc2)nc1-c1ccccc1 | ? | ? | 13% | 9.3µM*
Cc1ccc(C(=O)N2CCN(c3cc(=O)[nH]nc3-c3ccccc3)CC2)cc1 | 0% | 12µM* | 21% | ?
Cc1ccc2c(c1)N(CC(=O)N1CCCCC1)C(=O)C(C)O2 (stereo unspecified) | -5% | 9.3µM* | 2% | 2%
O=C(C[n+]1cc(-c2ccccc2)n2c1CCC2)OCc1ccccc1 | 17% | ? | -1% | 3%
COc1ccc(/C=C/C(=O)c2ccc3ccccc3c2O)cc1CN1CCOCC1 | -20% | 12µM* | -19% | -13%
O=C(C1=C[C@H](C2CCCCC2)C[C@H](OCCCCO)O1)N1CCN(Cc2ccc3c(c2)OCO3)CC1 | ? | 5.9µM* | 24% | 12µM*
Cc1noc(NS(=O)(=O)c2ccc(NC(=O)NC(C)(C(F)(F)F)C(F)(F)F)cc2)c1C | 20% | 2% | 0% | -12%[0.00184 µM]
COCCN(C(=O)c1ccc(C)o1)c1c(N)n(CC(C)C)c(=O)[nH]c1=O | 25% | -22% | -19%[11.6 µM] | -24%
Cc1cccc(N2CCN(C(=O)c3cc4cc(F)ccc4[nH]3)CC2)c1C | -6% | 13µM* | -2% | 1.7µM*
Cc1cc(C=O)c(C)n1-c1ccc2c(c1)OCO2 | 13% | 3.7µM* | -11% | 0%
CCCn1c(=N)n(CC(=O)C(C)(C)C)c2ccccc21 | ? | ? | -15% | ?
SMILES | HCV inhibitor | Pf growth 96h | AMA1-RON2 inh | Pf growth 48h
COc1ccc(CNC(=O)CS(=O)Cc2nc(-c3ccccc3C)oc2C)cc1 (stereo unspecified) | -15% | 10% | -6% | nt
O=C(c1ccc(F)cc1)C1CCN(CCn2c(=O)[nH]c3ccccc3c2=O)CC1 | ? | 11µM* | -21% | 6.6µM*
CCCCNC(=O)c1ccc(SCC(=O)N(CC)CC)c([N+](=O)[O-])c1 | 14% | 1µM* | 11% | 9%
COc1ccc(CCNC(=O)c2ccc(CS(=O)(=O)c3ccc(Cl)cc3)o2)cc1OC | 13µM* | 10µM* | 5% | -48%
Brc1ccc2ncc(Br)cc2c1 | ? | -20% | 37% | -7%
COc1ccc(S(=O)(=O)N2CCN(c3nn(C)c(=O)n(C)c3=O)CC2)cc1 | 5% | ? | -6% | 4%
CC(C)[C@H](NS(=O)(=O)c1ccc(Cl)cc1)C(=O)OCC(=O)NCCN1C(=O)CSC1=O | 4% | 33% | -2% | 15%
CC1CN(C(=O)C(Sc2ccccc2)c2ccccc2)CC(C)O1 (stereo unspecified) | -7% | 10µM* | 12%[11.6 µM] | 9%
